Screening data deposited in PubChem by National Center for Advancing Translational Sciences (NCATS).
HEK293 viab – GF-AFC viability counterscreen for inhibitors of alpha-synuclein gene (SNCA) expression. HEK-293-SNCA-luc viability, GF-AFC fluorescence, 24 h. Potency, µM (doses to about 57.1 µM), for inactives: at the highest dose activity change, negative = cytotoxicity, actives largely listed as cytotoxic. 150,000 tested, 0.12% active. AID 1671193, 2021;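 further: 0% = DMSO-treated cells and -100% = medium-only wells without cells; nearly all actives have a fitted effect of over 30% in size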
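Cytotoxicity counterscreen: after 24 h compound treatment of genome-edited SNCA-luciferase HEK-293 cells, live-cell protease substrate GF-AFC read by fluorescence after 30 min; activity scaled between DMSO (0%) and medium-only (-100%), curves Hill-fitted.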
NPR1 antag – Natriuretic polypeptide receptor (hNpr1) antagonism - Primary qHTS. Atrial natriuretic peptide receptor 1 (Homo sapiens), P16066. HEK293 hNpr1 GloSensor cGMP, ANP-stimulated luminescence. Potency, µM (series often up to 46.3 µM), for inactives: at the top dose activity change, negative = inhibition, actives largely listed as inhibitors. 76,000 tested, 1.6% active; calls by dose curve; further: nearly all actives have a fitted effect of over 60% in size
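Compound pre-incubated 30 min at room temperature on GloSensor-loaded HEK293 cells stably carrying hNpr1 and the pGS-40F cGMP biosensor. Stimulation uses hNppA at 0.1 nM final; luminescence is taken at baseline and 20 min post-agonist.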
SNCA expr inh – Primary qHTS assay for inhibitors of alpha-synuclein gene (SNCA) expression. HEK-293 SNCA-luciferase knock-in, luminescence, 24 h. Potency, µM (series often up to 57.2 µM), inactives show at the top dose activity change, negative = inhibition, actives largely listed as inhibitors. 140,000 tested, 0.17% active;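 further: plate controls were DMSO cells for no effect and cell-free wells for full effect; nearly all actives have a fitted effect of over 45% in size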
FLuc inh – Firefly luciferase inhibition profiling of diverse chemical library using quantitative high-throughput screening | Luciferin 4-monooxygenase (Photinus pyralis), P08659 | purified P. pyralis luciferase, luminescence, biochemical | Potency, µM (titrated, usually from 115 µM), actives largely listed as inhibitors | 76,000 tested, 2.5% active; further: nearly all actives have a fitted effect of over 65% in size
Target sequence (P08659 whole entry, looked up): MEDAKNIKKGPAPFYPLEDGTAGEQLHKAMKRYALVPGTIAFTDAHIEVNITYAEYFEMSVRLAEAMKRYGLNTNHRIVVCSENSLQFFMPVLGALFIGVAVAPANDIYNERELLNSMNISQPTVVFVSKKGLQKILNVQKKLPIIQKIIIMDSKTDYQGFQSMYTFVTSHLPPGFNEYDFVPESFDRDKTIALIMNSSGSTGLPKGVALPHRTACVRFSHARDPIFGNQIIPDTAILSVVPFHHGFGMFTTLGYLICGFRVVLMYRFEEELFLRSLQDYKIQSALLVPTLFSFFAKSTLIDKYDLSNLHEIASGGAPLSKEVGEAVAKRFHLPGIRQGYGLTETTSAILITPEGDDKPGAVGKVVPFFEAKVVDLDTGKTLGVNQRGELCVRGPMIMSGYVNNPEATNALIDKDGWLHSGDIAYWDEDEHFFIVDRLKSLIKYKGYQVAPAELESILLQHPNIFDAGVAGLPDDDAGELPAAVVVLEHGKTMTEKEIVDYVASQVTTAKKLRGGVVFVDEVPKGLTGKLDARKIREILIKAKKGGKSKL
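Luminescence read by CCD imager after adding enzyme (10nM final) to wells holding compound, titrated in qHTS. Substrates 10uM each D-luciferin and ATP; buffer 50mM Tris acetate pH 7.5, 10mM Mg acetate, Tween-20, BSA.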
HEK cytotox – Cytotoxic Profiling in HEK 293 Cell Line of Diverse Libraries Using Quantitative High-Throughput Screening | HEK 293 viability, ATP luminescence (CellTiter-Glo), 48-72 h | Potency, µM (top dose mostly 115 µM), inactives show top-dose activity change, negative = cytotoxicity, hits mostly inhibitors | 94,000 tested, 6.6% active | AID 1345083, 2018; further: nearly all actives have a fitted effect of over 60% in size
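CellTiter-Glo luminescence (cellular ATP) was read after 48 or 72 hr of compound exposure at 37 degree Celsius. Cells were HEK 293 plated at 250 cells/well.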
3T3 cytotox – Cytotoxic Profiling in NIH 3T3 Cell Line of Diverse Libraries Using Quantitative High-Throughput Screening. NIH 3T3 viability, CellTiter-Glo ATP luminescence, 48-72 h. Potency, µM (doses to about 96.7 µM), inactives show at the highest dose activity change, negative = cytotoxicity, most hits filed as inhibitors. 94,000 tested, 4.3% active; further: nearly all actives have a fitted effect of over 55% in size
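ATP-dependent luminescence (CellTiter-Glo) served as the viability signal for NIH 3T3 cells treated with compound for 48 or 72 hr at 37 °C.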
* = called active by the depositor; i = inactive; ? = inconclusive; / = no result shown; ! = a repeat was not active; [ ] = remark or other dose. In the library only some 7.4% were active in any assay of this set; here they are far more common. Unless noted, the call rests on the fitted dose curve; in most records, active means well fitted curve in the direction sought with a large enough effect; inconclusive means small, poorly fitted or top-dose-only effect, or another doubt; inactive means no such curve, though single readings can be large; an effect the other way counts as inactive or inconclusive. Unless noted, on the % scale 0 is the no-effect control and ±100 the full control effect; potency means the concentration at half of the fitted maximal effect.

SMILES	HEK293 viab	NPR1 antag	SNCA expr inh	FLuc inh	HEK cytotox	3T3 cytotox
Nc1cccn2nc(-c3ccccc3)nc12	0.9%	-14.6%	165.5%	15.8µM*	-18.0%	?
Cc1ccsc1C(=O)N1CCC2(CC1)NC(=O)N(Cc1ccccc1)C2=O	2.3%	-13.7%	-28.4%	i	?	-18.2%
Cc1cc(C)cc(-c2ccc(CN3CCCC3C(=O)NC3CC3)cc2)c1 (stereo unspecified)	-6.1%	/	?	/	50.1µM*	?
O=C(c1cccs1)N1CCCn2cc(-c3ccc4c(c3)OCO4)nc21	-10.3%	3.5%	104.3%	39.8µM*	?	i
O=C(NCCNC(=O)c1cccc(-c2ccsc2)c1)NC1CCCC1	3.0%[12.5 µM]	/	-4.3%	/	?	-24.9%
O[C@@H]1C[C@@H](c2nc(-c3ccc(OC(F)(F)F)cc3)no2)N(Cc2ncc[nH]2)C1	12.2%[87.6 µM]	-21.7%[70.6 µM]	101.4%[87.6 µM]	?	?	-29.0%[174 µM]
COc1cccc(C(=O)Nc2ccc3c(c2)CN(Cc2cccc(OC)c2OC)C(=O)CO3)c1	0.0%	-2.4%	-27.2%	?	44.7µM*	-24.3%
Cc1ccc(C2Cn3nnc(C(=O)N4CCC(C(=O)Nc5cc(F)cc(F)c5)CC4)c3CO2)cc1 (stereo unspecified)	-2.3%	-12.9%	81.9%	28.2µM*	-6.2%	i
CC(=O)Nc1cccc(-c2cnc3n[nH]c(-c4ccc(F)cc4C)c3n2)c1	13.9%[87.6 µM]	-30.4%[70.6 µM]	?	i	20µM*	25.1µM*
COc1ccc2nc3n(c2c1)[C@@H](CNC(C)C)COC3	-9.2%[87.6 µM]	1.1%[70.6 µM]	3.4%[87.6 µM]	i	-13.9%[230 µM]	100µM*
COc1ccc(CCNC(=O)c2nc3sccn3c2-c2ccc(C(F)(F)F)cc2)cc1	-22.4%	/	?	/	-19.6%	?
CN(C)C(=O)c1ccc2c(c1)NC(C)(COc1ccc3[nH]ccc3c1)CO2 (stereo unspecified)	1.4%[87.6 µM]	-13.6%[70.6 µM]	-16.4%[87.6 µM]	i	?	-16.0%[138 µM]
COCCn1c(=O)c(C(=O)N2CCN(C(=O)OC)CC2)nc2cccnc21	1.7%	/	-16.1%	/	i	-0.5%
CC(C)C[C@H](NC(=O)[C@@H](NC(=O)c1cccc(-c2ccccc2)n1)[C@@H](C)O)B(O)O	0.0474µM*!	/	0.0607µM*	/	/	/
CC(C)c1nc2c(c(-c3ccc(O)cc3)n1)CN(Cc1ccc(OC(F)(F)F)cc1)CC2	7.1%	-0.5%	-14.5%	i	22.4µM*	22.4µM*
COc1ccc(CCNC(=O)c2cc(-c3ccc(Cl)cc3)on2)cc1OC	-5.9%	/	-13.0%	/	/	/
NC(=O)Cc1c[nH]c2ncc(-c3ccccc3F)cc12	6.9%[87.6 µM]	-12.6%[70.6 µM]	4.3%[87.6 µM]	i	-27.8%[230 µM]	?
CCS(=O)(=O)c1ncc(Cl)c(C(=O)N2CCN(c3cccc(Cl)c3)CC2)n1	3.55µM*	/	2.24µM*	/	/	/
COc1ccc(-n2nc(C3CCN([S+](=O)([O-])c4ccc(C)cc4)CC3)[nH]c2=O)cc1	12.8%	14.1%	-15.1%	i	i	1.0%
O=C(c1ccc2nnc(-c3cccc(OC(F)(F)F)c3)n2c1)N1CCCC1	3.8%	/	18.9%	/	-19.0%	?
CC(C)CN1CCC[C@H]1c1nc(-c2ccnc(N3CCOCC3)c2)no1	-11.4%[87.6 µM]	-6.4%[70.6 µM]	1.3%[87.6 µM]	i	89.1µM*	?
O=C(NC1CCN(c2ccc3nnc(-c4ccccc4)n3n2)C1)c1ccccc1 (stereo unspecified)	/	/	/	/	i	-1.0%
Cc1nn(-c2ccc(C(C)C)cc2)c(C)c1[C@@H]1C=C[C@@H](NC(=O)Nc2ccc(Cl)cc2)C1	-8.6%	-18.6%	120.2%	i	?	?
COCC(=O)N1CCC2(CC1)CCN(Cc1cccs1)c1ccccc1O2	-7.1%	-0.9%	2.7%	i	?	?
COc1cc2nc(N3CCC(N4CCCCC4)CC3)nc(NC3CCCCCC3)c2cc1OC	23.8µM*	/	/	/	/	/
SMILES	HEK293 viab	NPR1 antag	SNCA expr inh	FLuc inh	HEK cytotox	3T3 cytotox
Cn1cc(CN2C[C@@H]3OCC(=O)N[C@@H]3C2)c2ccccc21	0.0%[87.6 µM]	-1.4%[70.6 µM]	1.1%[87.6 µM]	i	?	112µM*
CC(C)CNc1ccc2c(n1)C(C)(C(=O)NC1COC1)CN(Cc1ccccc1)C2 (stereo unspecified)	?	-10.8%[70.6 µM]	?	i	?	?
Cc1cccc(-c2nc3ccc(C(=O)NCc4ccccc4Cl)cc3o2)n1	3.2%	/	26.3%	/	?	?
CNC(=O)c1cc(C2CC2)nc2c1c(C1CCCN1C(=O)c1ccc(Cl)cc1)nn2C (stereo unspecified)	/	/	/	/	2.5%	-22.3%
COCCNC(=O)[C@@H]1C[C@H](Oc2cccnc2)CN1C(=O)c1n[nH]c2ccccc12	9.6%	/	5.8%	/	-15.4%	-9.9%
CCOC(=O)[C@@H]1CN(C(=O)OCC)[C@H]2c3ccccc3O[C@@H]12	/	/	/	/	-18.4%	?
COc1ccccc1-c1cccc(CN2CCC(N[S+](C)(=O)[O-])CC2)c1	-2.3%	/	3.8%	/	?	?
Cc1nc(CN2CC3(CCN(C)C3)c3cc(C(=O)NCC4CC4)ccc32)cs1 (stereo unspecified)	6.8%[87.6 µM]	0.8%[70.6 µM]	20.9%[87.6 µM]	i	-36.9%[172 µM]	?
COc1ccc(-c2ccc3ncn(C4CC4)c(=O)c3n2)cc1OC	-2.8%[87.6 µM]	3.5%[70.6 µM]	6.1%[87.6 µM]	63.1µM*	?	39.8µM*
COc1cccc(C(=O)N2CCC(C(=O)N3CCCC(c4nc5ccncc5[nH]4)C3)CC2)c1 (stereo unspecified)	6.8%	/	14.5%	/	-10.8%	-14.8%
O=C(CCc1ccccc1)N1CC(Oc2ccccc2-c2nc(-c3ccccc3)no2)C1	-32.6%	/	3.5%	/	39.8µM*	35.5µM*
CCCCNC(=O)CC(c1cccc(OC)c1)c1c[nH]c2ccccc12 (stereo unspecified)	-5.6%	-6.9%	0.5%	i	79.4µM*	?
COc1ccc(-c2cnc3n[nH]c(-c4ccc(OC)c(F)c4)c3n2)cn1	0.4%[87.6 µM]	0.7%[70.6 µM]	-38.5%[87.6 µM]	i	?	?
COc1cccc(C(=O)N2CCN(c3ccc4nnc(C5CC5)n4n3)CC2)c1	/	/	/	/	-8.7%	-25.5%
